Compound activity deposited in PubChem by National Center for Advancing Translational Sciences (NCATS).
HT1080-NT tox = qHTS for induction of synthetic lethality in tumor cells producing 2HG: qHTS for the HT-1080-NT fibrosarcoma cell line | HT-1080-NT fibrosarcoma viability, CellTiter-Glo ATP luminescence, 48 h | Potency, µM (series often up to 46.1 µM), inactives show at the highest dose activity, negative = less viability, most hits filed as cytotoxic | hit rate 1.6% among 360,000 | AID 686970, 2013;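 note: NT is the 2HG producing partner of a matched IDH1 knockdown line; 0% = DMSO-treated cells and -100% = media-only wells without cells; nearly all actives have a fitted effect of over 55% in size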
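Toxicity toward the 2HG-producing NT line was scored as %Activity, normalised to DMSO and no-cell wells, from CellTiter-Glo luminescence after 48 hours' treatment.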
KB-V1 MDR tox = qHTS assay for MDR1-selective chemotherapeutics: Primary screen using the drug-selected MDR subline cells KB-V1 | KB-V1 MDR cells viability, CellTiter-Glo, 72 h | Potency, µM (highest dose often 46.1 µM), actives largely listed as cytotoxic | hit rate 3.4% among 400,000 | AID 1347076, 2019; note: % is set by controls: 0 for no effect and ±100 for the full control effect; nearly all actives have a fitted effect of over 60% in size
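Compound-treated KB-V1 multidrug-resistant cells, 72 h, 37 degrees C; viability by CellTiter-Glo. Fitted qHTS curves give the values.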
KB-3-1 cytotox = qHTS assay for MDR1-selective chemotherapeutics: Primary screen using the parental adenocarcinoma cell KB-3-1; Potency, µM (series often up to 46.1 µM), actives largely listed as cytotoxic; AID 1347075, 2019; KB-3-1 viability, CellTiter-Glo ATP luminescence, 72 h; hit rate 1.4% among 400,000; note: % is set by controls: 0 for no effect and ±100 for the full control effect; nearly all actives have a fitted effect of over 60% in size
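Viability of parental KB-3-1 cells, measured by CellTiter-Glo luminescence, followed a 72 h incubation at 37 °C with pinned compounds in phenol-red-free DMEM containing 10% FBS.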
MCF10A rerep = A quantitative high throughput screen for small molecules that induce DNA re-replication in MCF 10a normal breast cells | MCF 10A DNA re-replication, Hoechst nuclear intensity, 48 h | Potency, µM (titrated, usually from 46.1 µM), for the others: top-dose activity, positive = re-replication, usual class: activators | hit rate 2.9% among 350,000 | AID 624296, 2012; note: % of control where 0% means no effect; nearly all actives have a fitted effect of over 50% in size
SW480 rerep = A quantitative high throughput screen for small molecules that induce DNA re-replication in SW480 colon adenocarcinoma cells; Potency, µM (series often up to 46.1 µM), inactives show at the highest dose re-replication activation, most hits filed as activators; SW480 DNA re-replication, Hoechst DNA content imaging, 48 h; hit rate 1.8% among 340,000; AID 624297, 2012; note: % of control where 0% means no effect; nearly all actives have a fitted effect of over 55% in size
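Readout is total intensity of Hoechst-stained nuclei, excited at 405 nm and collected at 500-530 nm. Compound treatment lasted 48 hr at 37 C in 5% CO2 before staining.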
HT1080 IDH1KD tx = qHTS for induction of synthetic lethality in tumor cells producing 2HG: qHTS for the HT-1080-IDH1KD cell line. HT-1080 IDH1 knockdown viability, ATP luminescence, 48 h. Potency, µM (doses to about 46.1 µM), without a hit: at the highest dose activity, negative = toxicity, actives largely listed as cytotoxic. hit rate 2% among 360,000. AID 686971, 2013;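 note: 0% = DMSO wells and -100% = cell-free medium wells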
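In this qHTS, HT-1080 cells depleted of IDH1 are exposed for 48 h at 37 °C to compound titrations. Toxicity is scored from CellTiter-Glo luminescence, with DMSO as full viability and medium alone as none.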
Active calls of the source: *; [ ] = remark or other dose. Sampled rows, rich in hits. Any-hit rate of the full collection: about 8%. Calls come from the whole dose curve; as a rule, active = well fitted curve in the direction sought with a large enough effect; inconclusive = small, poorly fitted or top-dose-only effect, or another doubt; inactive = no such curve, though single readings can be large; an effect the other way counts as inactive or inconclusive. Potency is the fitted concentration of half-maximal effect.

How did Cc1cccc(-n2c(-c3csc4ccccc34)n[nH]c2=S)c1 do in these assays?
HT1080-NT tox: 1.7%; KB-V1 MDR tox: inactive; KB-3-1 cytotox: inactive; MCF10A rerep: 28.3%; SW480 rerep: -1.1%; HT1080 IDH1KD tx: 3.5%

What do the screens show for `CC(C)CCNc1nc2c(S(=O)(=O)c3ccc(Br)cc3)nnn2c2ccsc12`?
KB-V1 MDR tox: inactive; KB-3-1 cytotox: inactive

How did CCCCn1nnnc1C(c1ccccc1)N1CCCN(Cc2ccc(F)cc2)CC1 (stereo not drawn) do in these assays?
HT1080-NT tox: inconclusive; KB-V1 MDR tox: 8.2µM*; KB-3-1 cytotox: inconclusive; HT1080 IDH1KD tx: -23.4%

Results for Cn1cccc1Cc1nnc(SCC(=O)Nc2ccc3c(c2)OCCO3)n1-c1ccc(F)cc1 ?
HT1080-NT tox: 7.5%; KB-V1 MDR tox: inactive; KB-3-1 cytotox: inactive; MCF10A rerep: -2.0%; SW480 rerep: 12.7%; HT1080 IDH1KD tx: 8.8%

What do the screens show for `CN(C)c1ccc(CNC(=O)C2Cc3c(-c4cccc(C(N)=O)c4)ccnc3O2)cc1` (stereo not drawn)?
HT1080-NT tox: inconclusive; KB-V1 MDR tox: inactive; KB-3-1 cytotox: inactive; HT1080 IDH1KD tx: inconclusive

Results for CCCOc1cccc(-c2nnc(NC(=O)c3ccco3)s2)c1 ?
HT1080-NT tox: -4.6%; KB-V1 MDR tox: inconclusive; KB-3-1 cytotox: inconclusive; MCF10A rerep: 8.2µM*; SW480 rerep: 8.3%; HT1080 IDH1KD tx: 0.0%

How did Fc1ccc(/C=N/Nc2nccnc2Cl)cc1 do in these assays?
HT1080-NT tox: inconclusive; KB-V1 MDR tox: inactive; KB-3-1 cytotox: inconclusive; MCF10A rerep: 5.4%; SW480 rerep: -2.0%; HT1080 IDH1KD tx: inconclusive

What do the screens show for `CCN(Cc1ccccc1)C(=S)NC(=O)c1ccccc1Br`?
HT1080-NT tox: -2.5%; KB-V1 MDR tox: inconclusive; KB-3-1 cytotox: inconclusive; MCF10A rerep: 15.1%; SW480 rerep: 11.6µM*; HT1080 IDH1KD tx: -19.2%

What do the screens show for `COc1ccc(-c2cc(C(F)(F)F)nc(-n3cc(Cl)cn3)n2)cc1`?
HT1080-NT tox: inconclusive; KB-V1 MDR tox: 23.1µM*; KB-3-1 cytotox: inactive; MCF10A rerep: inconclusive; SW480 rerep: inconclusive; HT1080 IDH1KD tx: 3.4%

Results for Cn1cc([N+](=O)[O-])c(C(=O)NCc2cc3cc(Cl)ccc3[nH]2)n1 ?
HT1080-NT tox: 0.6%; KB-V1 MDR tox: inactive; KB-3-1 cytotox: 9.2µM*; MCF10A rerep: 26.4%; SW480 rerep: -1.6%; HT1080 IDH1KD tx: 16.8%

What do the screens show for `COc1ccc(NC(=O)CSC2=Nc3ccccc3C3=NC(CCC(=O)NCc4ccc(F)cc4)C(=O)N23)cc1Cl` (stereo not drawn)?
KB-V1 MDR tox: inactive; KB-3-1 cytotox: inactive

How did CCOc1ccc(NC(=O)CSc2oc(-c3ccco3)nc2S(=O)(=O)c2ccc(Cl)cc2)cc1 do in these assays?
KB-V1 MDR tox: inactive; KB-3-1 cytotox: inactive

What do the screens show for `O=C(CCCN1C(=O)/C(=C/c2ccccc2Cl)SC1=S)NNC(=O)c1ccccc1Cl`?
HT1080-NT tox: inconclusive; KB-V1 MDR tox: inactive; KB-3-1 cytotox: inconclusive; MCF10A rerep: inconclusive; SW480 rerep: -5.6%; HT1080 IDH1KD tx: inconclusive

What do the screens show for `CC1CCC(C(C)C)C(OCC(O)CN2CCN(Cc3ccccc3)CC2)C1` (stereo not drawn)?
HT1080-NT tox: 23.1µM*; KB-V1 MDR tox: inconclusive; KB-3-1 cytotox: inconclusive; MCF10A rerep: inconclusive; SW480 rerep: inconclusive; HT1080 IDH1KD tx: inconclusive

What do the screens show for `Cc1ccc(C)c2[nH]c(=O)c(CN(CC3CCCO3)C(=O)NC3CCCCC3)cc12` (stereo not drawn)?
HT1080-NT tox: inconclusive; KB-V1 MDR tox: 14.6µM*; KB-3-1 cytotox: inactive; MCF10A rerep: 8.9%; SW480 rerep: 0.2%; HT1080 IDH1KD tx: -14.8%

How did CCOC(=O)c1sc(NC(=O)c2ccc(OC)cc2)nc1C do in these assays?
HT1080-NT tox: 15.0%; KB-V1 MDR tox: inactive; KB-3-1 cytotox: inactive; MCF10A rerep: -4.4%; SW480 rerep: -5.5%; HT1080 IDH1KD tx: 20.5%

What do the screens show for `Cc1cc(C)c(S(=O)(=O)/N=C2\C=C(Nc3ccc(C(=O)O)cc3)C(=O)c3ccccc32)c(C)c1`?
HT1080-NT tox: 8.2µM*; KB-V1 MDR tox: inactive; KB-3-1 cytotox: inconclusive; MCF10A rerep: 16.7%; SW480 rerep: inconclusive; HT1080 IDH1KD tx: 4.11µM*

How did O=c1c2ccccc2nc(/C=C/c2ccc(Br)cc2)n1CCO do in these assays?
HT1080-NT tox: -29.4%; KB-V1 MDR tox: inconclusive; KB-3-1 cytotox: inactive; MCF10A rerep: inconclusive; SW480 rerep: 14.9%; HT1080 IDH1KD tx: inconclusive

How did Cc1cc(C)n(CCC(=O)N/N=C/c2ccccc2O)n1 do in these assays?
HT1080-NT tox: -19.9%; KB-V1 MDR tox: 8.2µM*; KB-3-1 cytotox: inconclusive; MCF10A rerep: 5.5%; SW480 rerep: 29.7%; HT1080 IDH1KD tx: -23.9%

Results for COc1ccc(N=C2SCC(c3ccc(C)cc3)=NN2CCO)cc1 ?
HT1080-NT tox: -24.2%; KB-V1 MDR tox: inactive; KB-3-1 cytotox: inactive; MCF10A rerep: -3.5%; SW480 rerep: -52.2%; HT1080 IDH1KD tx: inconclusive

What do the screens show for `CCOc1ccc(OCc2cccc(C(=O)N3CCCC3)c2)cc1`?
HT1080-NT tox: -5.9%; KB-V1 MDR tox: inconclusive; KB-3-1 cytotox: inactive; MCF10A rerep: 4.9%; SW480 rerep: -1.6%; HT1080 IDH1KD tx: 9.2%

Results for COc1ccc(N(CC(=O)NCc2ccc(F)cc2)S(=O)(=O)c2c(C)noc2C)cc1 ?
HT1080-NT tox: -3.4%; KB-V1 MDR tox: inactive; KB-3-1 cytotox: inactive; MCF10A rerep: -0.1%; SW480 rerep: -14.2%; HT1080 IDH1KD tx: 5.3%

What do the screens show for `COc1ccccc1CNC(=O)[C@H](CCSC)NC(=O)[C@@H]1Cc2ccccc2CN1`?
HT1080-NT tox: -0.2%; KB-V1 MDR tox: inactive; KB-3-1 cytotox: inconclusive; MCF10A rerep: 16.1%; SW480 rerep: 7.31µM*; HT1080 IDH1KD tx: 0.5%

What do the screens show for `COc1ccc(CC(=O)N(c2ccccc2)c2nc(C)cs2)cc1`?
HT1080-NT tox: -6.2%; KB-V1 MDR tox: 16.4µM*; KB-3-1 cytotox: inactive; MCF10A rerep: 23.0%; SW480 rerep: -24.8%; HT1080 IDH1KD tx: -3.9%

How did COc1ccccc1CNC(=O)CCCCn1c(=O)c2ccccc2n(CC(=O)Nc2c(C)cc(C)cc2C)c1=O do in these assays?
KB-V1 MDR tox: inconclusive; KB-3-1 cytotox: inactive
